The list is not random: actives were taken first. Their share in the collection is about 3.9%.
Tb PFK inh – blocks T. brucei phosphofructokinase. O15648. T. brucei PFK, ADP-Glo luminescence. Potency, µM (highest dose often 57.5 µM), for the others: at the top dose activity, negative = inhibition, most hits filed as inhibitors. 330,000 tested, 0.17% active. AID 485367;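 also: 0% = uninhibited 1x PFK enzyme wells and -100% = no-enzyme wells; nearly all actives have a fitted effect of over 60% in size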
Target sequence (O15648 whole entry, looked up): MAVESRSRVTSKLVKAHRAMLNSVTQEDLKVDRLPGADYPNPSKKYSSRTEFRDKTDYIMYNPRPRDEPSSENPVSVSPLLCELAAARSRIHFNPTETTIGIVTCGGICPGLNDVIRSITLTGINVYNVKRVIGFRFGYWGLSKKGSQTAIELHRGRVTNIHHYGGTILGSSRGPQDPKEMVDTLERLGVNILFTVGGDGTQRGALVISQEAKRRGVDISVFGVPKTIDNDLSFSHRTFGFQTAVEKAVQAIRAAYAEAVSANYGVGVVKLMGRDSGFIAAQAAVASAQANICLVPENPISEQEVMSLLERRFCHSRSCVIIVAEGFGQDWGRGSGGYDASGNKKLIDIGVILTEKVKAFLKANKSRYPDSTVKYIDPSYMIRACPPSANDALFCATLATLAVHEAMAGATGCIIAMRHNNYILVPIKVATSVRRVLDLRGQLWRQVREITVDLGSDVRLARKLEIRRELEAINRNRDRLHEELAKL
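Luminescent ADP detection (ADP-Glo, two-step: ATP depletion then ADP-to-ATP conversion for luciferase) reported PFK activity after 45 min room-temperature reaction of 1.25 nM enzyme with 0.5 mM F6P and 0.1 mM ATP at pH 8.0.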
BRCA1 expr act – activators of BRCA1 expression | MCF7-BRCA1-FFLuc reporter, luminescence, 48 h; response scale: scaled: vehicle 0%, 10 µM genistein 100% | Potency, µM (titrated, usually from 46.1 µM), for inactives: at the highest dose activation, usual class: activators | 380,000 tested, 1.1% active; also: nearly all actives have a fitted effect of over 80% in size
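First, MCF7-BRCA1-FFLuc cells (2000/well) attach for 2 h; next, compounds are pin-added and incubated 48 h at 37 °C; finally, luciferase reagent is added and luminescence read after 15 min.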
PLK1 PBD inh – inhibitors of human PLK1 polo-box domain binding | P53350 | Plk1 PBD binding of FITC phosphopeptide, fluorescence polarization | Potency, µM, for the others: max response, negative = inhibition, actives largely listed as inhibitors | 360,000 tested, 2.8% active | AID 720504; also: series mostly up to about 57 µM; % is scaled to controls: 0 for no effect and ±100 for the full control effect; nearly all actives have a fitted effect of over 65% in size
VDR inh – inhibitors of human vitamin D receptor; P11473; VDR-SRC2-3 peptide fluorescence polarization, 2 h; Potency, µM, for inactives: max response, negative = inhibition, hits mostly inhibitors; 400,000 tested, 0.93% active; also: % is scaled to controls: 0 for no effect and ±100 for the full control effect
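Reagent solutions, kept cold and dark, are dispensed first; compounds are then pinned in at 23 nl, plates briefly spun, and incubated 2 h at ambient temperature. Inhibition of VDR–SRC2-3 peptide binding is read by fluorescence polarization.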
The depositor's hits bear a star; ? = inconclusive; nt = no result given. Calls follow the shape of the dose curve; as a rule, active = well fitted curve in the direction sought with a large enough effect; inconclusive = small, poorly fitted or top-dose-only effect, or another doubt; inactive = no such curve, though single readings can be large; an effect the other way counts as inactive or inconclusive. Potency is read from the fitted curve at half-maximal effect.

SMILES	Tb PFK inh	BRCA1 expr act	PLK1 PBD inh	VDR inh
COc1cc(C(c2sc3nc(C)nn3c2O)N2CCC3(CC2)OCCO3)cc(OC)c1OC (centres undefined)	0.0%	-2.6%	2.99µM*	-25.5%
Cn1c(=O)c(=O)n(C)c2cc(N3CCOCC3)c(NS(=O)(=O)c3ccc([N+](=O)[O-])cc3)cc21	-19.6%	5.5%	18.9µM*	-7.2%
Cc1ccc(NC(=O)c2sc3ccccc3c2Cl)cc1	nt	nt	nt	11.2%
O=c1c2cccnc2n(-c2ccccc2)n1Cc1ccc(Cl)cc1	0.0%	-18.7%	26.7µM*	-4.8%
N#CCCCS(=O)(=O)c1nnnn1C1CCCCC1	nt	nt	nt	7.9%
O=S(=O)(O)c1ccc(O)c2cc(Nc3ccccc3)ccc12	nt	-17.1%	4.74µM*	?
O=c1c2ccccc2nnn1CSc1nnc2ccccn12	0.5%	5.62µM*	-7.3%	-7.2%
COc1ccc(Cc2nc(-c3ccccc3)no2)cc1	5.8%	11.2µM*	-4.5%	-11.6%
CCC(CC)c1nnc(NC(=O)C2CC(=O)N(CCc3ccc(OC)c(OC)c3)C2)s1 (centres undefined)	16.0%	-26.9%	1.9%	-0.4%
COc1ccc(CN2C(=O)/C(=C/c3ccncc3)SC2=S)cc1	-4.6%	-87.1%	?	50.1µM*
C=CC(C1=CC(=O)C(OC)=CC1=O)c1ccc(OC)cc1 (centres undefined)	nt	nt	nt	11.2µM*
CCCC(=O)NC(c1ccc(C(C)C)cc1)c1ccc2cccnc2c1O (centres undefined)	0.9%	-80.1%	-12.3%	-11.8%
Cc1cc2ccccc2n1CCNC(=O)c1cc(C(F)(F)F)cc(C(F)(F)F)c1	nt	0.0%	nt	-13.0%
Cc1sc(NC(=O)C2CCCCC2C(=O)O)c(C(N)=O)c1-c1ccccc1 (centres undefined)	1.3%	94.3%	?	-20.0%
COc1ccc(-n2c(Cc3cccn3C)nnc2SCC(=O)Nc2ccc(C)cc2C)cc1	-3.8%	-11.2%	26.7µM*	?
COc1cc(/C=C2/C(=O)N(c3ccc(C(=O)O)cc3)N=C2C)cc(OC)c1O	4.5%	-7.0%	39.9%	-1.2%
COc1ccc(C(=O)c2coc3ccc(OC(C)=O)cc23)cc1	1.5%	?	-5.0%	-7.5%
CCOc1ccc(N(CC(=O)Nc2cc(C)cc(C)c2)S(C)(=O)=O)cc1	-0.8%	12.6µM*	0.4%	-10.1%
O=C(Nc1cccc2cccnc12)c1cccs1	nt	-44.4%	nt	-2.7%
Nc1ccc(C(=O)OCc2nc3cc4ccccc4cc3[nH]2)cc1	2.5%	-0.2%	-0.3%	15.4%
Cc1cccc(NC(=O)CCCCCn2c(=O)[nH]c3ccsc3c2=O)c1	nt	4.7%	nt	-4.6%
COC(=O)c1ccc(NC(=O)C(=O)NCC2CCCO2)cc1 (centres undefined)	6.9%	51.5%	29.9µM*	-29.5%
CSc1ccc(S(=O)(=O)NCC(=O)OC(C)C(=O)NCc2ccccc2)cc1[N+](=O)[O-] (centres undefined)	-12.1%	-22.3%	-7.4%	-6.8%
O=c1cc(C(F)(F)F)nc(SCc2cccc3ccccc23)[nH]1	0.0%	18.9%	29.9µM*	-11.0%
Cn1c(CNC(=O)CNC(=O)c2cccc(Cl)c2)cc(=O)n(C)c1=O	-3.7%	-11.8%	-1.1%	6.6%
SMILES	Tb PFK inh	BRCA1 expr act	PLK1 PBD inh	VDR inh
O=C(O)c1ccc(CSc2nc3ccccc3[nH]2)cc1	0.9%	14.3%	5.6%	6.6%
CN(C)C(=O)CCc1ccc2c3c([nH]c2c1)[C@]1(CCc2ccccc2)[C@@H](C(=O)N2CCCCC2)C[C@H](CC(=O)NCc2cccc(C(F)(F)F)c2)C(=O)N1CC3	1.1%	3.5%	26.7µM*	?
Cc1ccc(-c2csc3nc(-c4ccncc4)[nH]c(=O)c23)cc1	0.4%	27.2%	16.8µM*	-8.2%
Cn1c(-c2ccccc2)nc2cnccc21	-2.3%	1.4%	23.8µM*	?
COc1cccc(-c2nc(N3CCNCC3)c3ccccc3n2)c1	nt	nt	nt	3.3%
COc1cc2c(C#N)c(N3CCN(C)CC3)nc(N)c2c(N)n1	-0.4%	nt	nt	nt
Cc1nn(-c2ccccc2)cc1C(=S)Nc1ccccc1	1.7%	7.94µM*	-5.8%	-7.6%
Cn1nc(-c2ccc(F)cc2)nc2c(=O)n(C)c(=O)nc1-2	nt	-79.4%	nt	-4.3%
N#Cc1c(C(F)(F)F)cc(-c2ccco2)nc1SCc1ccncc1	-3.4%	-90.2%	-4.2%	-11.5%
O=C(Nc1ccc2c(c1)OCO2)c1ccc(=O)[nH]n1	12.6%	11.2µM*	-0.3%	-18.5%
CC(=O)c1ccc(NC(=O)C2C3C=CC(C3=C(c3ccccc3)c3ccccc3)C2C(=O)O)cc1 (centres undefined)	-7.2%	-10.9%	42.3µM*	-21.2%
O=S(=O)(c1ccc(=S)[nH]c1)N1CCN(Cc2ccccc2)CC1	1.0%	-12.6%	?	79.4µM*
COc1ccc(C(=O)N/C(=C\c2cn(C)c3ccccc23)C(=O)N2CCN(C)CC2)cc1OC	-0.3%	-6.5%	26.7µM*	?
O=C(CSc1ccccn1)N1CCN(c2ccc(Cl)cc2)CC1	-0.9%	-1.4%	23.8µM*	-21.3%
O=C(NCc1cccc(Cl)c1)c1ccc(-c2cccnc2)c2ccoc12	nt	48.2%	-2.2%	nt
NC1(c2ccc(-c3nc4ccn5c(=O)[nH]nc5c4cc3-c3ccccc3)cc2)CCC1	nt	-81.7%	nt	nt
COc1cc(NS(=O)(=O)c2ccc(C)cc2)c2c(c1N)C(=O)c1ccccc1C2=O	nt	-1.1%	-10.3%	nt
COC(=O)c1cc(C)nc2c1c(=O)nc(SCc1cccc(C(F)(F)F)c1)n2C1CC1	nt	nt	nt	7.8%
Cc1ccc(S(=O)(=O)NCC(=O)OCN2C(=O)c3ccccc3C2=O)cc1	-4.2%	-17.2%	5.32µM*	-23.5%
Cc1nn(-c2ccccc2)c2c1C(c1ccco1)C(C#N)=C(N)O2 (centres undefined)	-24.5%	-41.9%	26.7µM*	-23.1%
O=c1c(-c2ccccc2)nc2ccccc2n1C(CCc1ccccc1)c1nc2ccccc2[nH]1 (centres undefined)	nt	nt	-8.6%	nt
CC(=O)Nc1ccc(C(=O)CCl)cc1	-0.3%	-1.9%	5.32µM*	-26.9%
CCCCCCCCCCOCCC(=O)O	nt	nt	nt	-11.5%
CCN1C[C@@H]2[C@@H]3C(=O)N(C)C(=O)[C@@H]3[C@](CC)(C(=O)OC)N2C1=NCc1ccccc1	nt	10.5%	-6.9%	-2.1%
CCOc1ccccc1NC(=O)C(C)Sc1nc(-c2ccccc2)c(C#N)c(=O)[nH]1 (centres undefined)	nt	nt	nt	-2.4%
SMILES	Tb PFK inh	BRCA1 expr act	PLK1 PBD inh	VDR inh
CCOC(=O)c1sc2nc3n(c(=O)c2c1C)CCC(C)CC3 (centres undefined)	-7.8%	74.7%	29.9µM*	-16.7%
CC(NC(=O)C1CCN(S(=O)(=O)c2ccccc2)CC1)c1ccccc1 (centres undefined)	-1.5%	-2.8%	-2.0%	135.8%
CCN(Cc1ccccc1)c1ncnc2c1nnn2C	nt	nt	nt	-5.2%
Cc1ccc(N2C(=O)c3ccccc3C2Nc2ccc(S(=O)(=O)N3CCOCC3)cc2)nc1 (centres undefined)	2.1%	14.1µM*	-5.7%	2.1%
CC(NC(=O)c1cnn2c1NC(=C1CC1)C=C2C(F)F)c1ccncc1 (centres undefined)	nt	15.8%	nt	nt
CCN1CCc2c(sc(NC(=S)NC(=O)c3ccccc3)c2C#N)C1	-29.6%	73.6%	11.2µM*	79.4µM*
COCCN(CCOC)S(=O)(=O)c1ccc(Cl)nc1	-2.7%	-9.9%	21.2µM*	-25.8%
CCOC(=O)COc1ccc(/C=C2/C(=O)NN(c3ccc(F)cc3)C2=O)cc1OC	-1.8%	2.0%	26.7µM*	-21.9%
CC(NCc1ccc(OCC(N)=O)cc1)C12CC3CC(CC(C3)C1)C2 (centres undefined)	-3.5%	-21.6%	-2.4%	3.7%
CC1(C)CC(=O)C(C(=O)/C=C/NCCc2ccccc2)C(=O)C1	2.2%	-20.5%	-3.4%	3.4%

Screens (PubChem)
